Data published in PubChem BioAssay (NCATS).
Values joined by “and” are separate entries in the source; they are usually repeats but may differ in a detail not shown here. Equal values may be shown once. Records with an inconclusive call do not appear. Entries that show only a call come without a potency. Unmarked numbers belong to inactive results. Active and inactive are the calls of the source. Calls come from the whole dose curve; as a rule, active = well fitted curve in the direction sought with a large enough effect; inconclusive = small, poorly fitted or top-dose-only effect, or another doubt; inactive = no such curve, though single readings can be large; an effect the other way counts as inactive or inconclusive.

Legend:
[1] = biological target: Cellular tumor antigen p53 (Homo sapiens) (UniProt P04637); assay: Primary qHTS for small molecule compounds that upregulate eGFP-tagged delta133p53alpha (in N-terminal) cells. (AID 2060322); conditions: NCI-H358 eGFP-delta133p53alpha fluorescence, 24 h; activation: hits give high values; note: nearly all actives have a fitted effect of over 75% in size; note: potency is the fitted concentration of half-maximal effect; for activation: series mostly up to about 56 µM
In short: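 NCI-H358 cells pre-induced 24 h with 10 ng/ml doxycycline to express N-terminal eGFP-delta133p53alpha, then dosed 24 h at 37C without doxycycline; fixed, Hoechst-stained, GFP intensity by laser scanning cytometry, normalized to DMSO (0%) and 57.5 uM 5-azacytidine (100%).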

[2] = biological target: Aldehyde dehydrogenase, mitochondrial (Homo sapiens) (UniProt P05091); assay: qHTS for Inhibitors of the Aldehyde Dehydrogenase Family (ALDH2) Primary screen (AID 2061308); note: nearly all actives have a fitted effect of over 55% in size

Cellular tumor antigen p53 (Homo sapiens), sequence (P04637 whole entry, looked up): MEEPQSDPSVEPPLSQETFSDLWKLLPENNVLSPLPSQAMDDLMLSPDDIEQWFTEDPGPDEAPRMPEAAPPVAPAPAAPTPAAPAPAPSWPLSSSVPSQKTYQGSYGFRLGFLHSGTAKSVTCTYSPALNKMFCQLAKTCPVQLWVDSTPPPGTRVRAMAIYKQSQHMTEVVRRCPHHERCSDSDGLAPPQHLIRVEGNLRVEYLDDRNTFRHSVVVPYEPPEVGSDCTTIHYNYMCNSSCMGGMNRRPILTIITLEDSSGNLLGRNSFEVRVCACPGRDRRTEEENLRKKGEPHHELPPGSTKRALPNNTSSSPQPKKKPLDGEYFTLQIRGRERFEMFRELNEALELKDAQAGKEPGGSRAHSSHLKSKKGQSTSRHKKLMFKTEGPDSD

| SMILES | activation [1] | Potency [2] | Potency [1] |
| --- | --- | --- | --- |
| COc1c2cc(c(O[C@@H]3O[C@H](CO)[C@@H](O)[C@H](O)[C@H]3O)c1OC)CCCCC(O)CCc1ccc(O)c-2c1 (some centres not stated) | 8.93% | inactive | – |
| C[C@@H]1O[C@@H](O[C@H]2[C@H](OC(C#N)c3ccc(O)cc3)O[C@H](CO)[C@@H](O)[C@@H]2O)[C@H](O)[C@H](O)[C@H]1O (some centres not stated) | -19.8% | inactive | – |
| C[C@H](NCc1ccc(OCc2ccccc2F)cc1)C(N)=O | 11.5% | inactive | – |
| CC(O)/C=C/C1(O)C2(C)COC1(C)CC(O)C2 (configuration not stated) | 9.82% | inactive | – |
| O=C(O[C@H]1[C@@H]2C=CO[C@@H](O[C@@H]3O[C@H](CO)[C@@H](O)[C@H](O)[C@H]3O)[C@@H]2[C@@]2(CO)O[C@@H]12)c1ccc(O)c(O)c1 | -2.68% | inactive | – |
| C=CCC1=C[C@]2(OC)[C@H](C)[C@@H](c3ccc(O)c(OC)c3)O[C@]2(OC)CC1=O | -15.2% | inactive | – |
| COc1cc2nc(N3CCN(C)CC3)nc(NC3CCN(Cc4ccccc4)CC3)c2cc1OC | 2.33% | inactive | – |
| O=C(/C=C/c1ccc(O)cc1)O[C@H]1[C@@H]2C=CO[C@@H](O[C@@H]3O[C@H](CO)[C@@H](O)[C@H](O)[C@H]3O)[C@@H]2[C@@]2(CO)O[C@@H]12 | -7.63% | inactive | – |
| COc1cc(C2OCC3C(c4ccc(OC5OC(CO)C(O)C(O)C5O)c(OC)c4)OCC23)ccc1O (configuration not stated) | -24.4% | inactive | – |
| NC(=O)c1ccc(OCC2NC(=O)C3CCCN3C2=O)cc1 (configuration not stated) | -12.2% | inactive | – |
| O=C(OC[C@@]1(O)CO[C@@H](O[C@H]2[C@H](Oc3ccc(O)cc3)O[C@H](CO)[C@@H](O)[C@@H]2O)[C@@H]1O)c1ccc(O)cc1 | -19.1% | inactive | – |
| COC(=O)C1=COC(O[C@@H]2O[C@H](CO)[C@@H](O)[C@H](O)[C@H]2O)C2C(C)C(=O)CC12 (some centres not stated) | -1.53% | inactive | – |
| COc1cc(CC(COC2OC(CO)C(O)C(O)C2O)c2cc(/C=C/CO)cc(OC)c2O)ccc1O (configuration not stated) | -6.25% | inactive | – |
| CC1=C(C(=O)O[C@@H]2O[C@H](COC3OCC(O)C(O)C3O)[C@@H](O)[C@H](O)[C@H]2O)C(C)(C)CCC1 (some centres not stated) | -13% | inactive | – |
| COc1cc([C@@H]2Oc3c(OC)cc(CCCO)cc3[C@@H]2CO[C@@H]2O[C@H](CO)[C@@H](O)[C@H](O)[C@H]2O)ccc1O | -9.16% | inactive | – |
| CC1CC2OCC3(O)CCC(O)C(C14CC(c1ccoc1)OC4=O)C23CO (configuration not stated) | -6.11% | inactive | – |
| C=C1CC[C@@H]2[C@](C)(CO)[C@H](O)CC[C@@]2(C)[C@@H]1CC(O)C1=CCOC1=O (some centres not stated) | -5.34% | inactive | – |
| CC(CNS(=O)(=O)C(C)C)c1ccc(-c2ccc(C#N)cc2)cc1 (configuration not stated) | -9% | inactive | – |
| C/C=C1\[C@H](OC2OC(COC3OC(CO)C(O)C(O)C3O)C(O)C(O)C2O)OC=C(C(=O)OC)[C@H]1CC(=O)OCCc1ccc(O)cc1 (some centres not stated) | -13% | inactive | – |

| SMILES | activation [1] | Potency [2] | Potency [1] |
| --- | --- | --- | --- |
| COc1cc(C(=O)OC[C@H]2O[C@@H](OC(C)(C)C(=O)O)[C@H](O)[C@@H](O)[C@@H]2O)cc(OC)c1O | -29.5% | inactive | – |
| COC(=O)C1=COC(O[C@@H]2O[C@H](CO)[C@@H](O)[C@H](O)[C@H]2O)/C(=C\COC(=O)/C=C/c2ccccc2)C1CC(=O)OCCc1ccc(O)cc1 (some centres not stated) | -0.763% | inactive | – |
| COc1cc(/C=N\NC(=O)c2ccc3c(c2)OCO3)ccc1OCc1ccccc1 | 2.39% | inactive | – |
| CC1CC=C2C1CC1(O)C(=O)CC2(C)C1(C)CO (configuration not stated) | 3.82% | inactive | – |
| COC(=O)C1=COC(O[C@@H]2O[C@H](CO)[C@@H](O)[C@H](O)[C@H]2O)/C(=C\COC(=O)c2ccc(OC3OC(CO)C(O)C(O)C3O)c(OC)c2)C1CC(=O)OCCc1ccc(O)cc1 (some centres not stated) | -11.5% | inactive | – |
| CC1CCC2C(C(=O)O)=CC3(O)CC(C)(C)CC123 (configuration not stated) | -22.3% | inactive | – |
| CC1(O)CCC2C(C(=O)O)=COC(OC3OC(CO)C(O)C(O)C3OC(=O)/C=C/c3ccc(O)cc3)C21 (configuration not stated) | -16% | inactive | – |
| C=C1CCC2C(C)(COC3OC(COC(=O)CC(=O)O)C(O)C(O)C3O)CCCC2(C)C1CCC1=CCOC1=O (configuration not stated) | 8.4% | inactive | – |
| COc1cc(C[C@@]2(O)CO[C@@H](c3ccc(O[C@@H]4O[C@H](CO)[C@@H](O)[C@H](O)[C@H]4O)c(OC)c3)[C@H]2CO)ccc1O | -17% | inactive | – |
| OC[C@H]1O[C@@H](OCCc2ccccc2)[C@H](O[C@@H]2OC[C@](O)(CO)[C@H]2O)[C@@H](O)[C@@H]1O | -4.58% | inactive | – |
| N#Cc1cnc2c(Cl)cc(NCc3cn(CCN4CCCCCC4)nn3)cc2c1Nc1ccc(F)c(Cl)c1 | – | inactive | 4.26 µM (active) |
| COc1cc(C(=O)OCC2=CCC3C(C(=O)O)=COC(O[C@@H]4O[C@H](CO)[C@@H](O)[C@H](O)[C@H]4O)C23)ccc1O (some centres not stated) | -9.82% | inactive | – |
| CC(=O)N[C@H]1[C@H](O[C@H]2CC[C@@]3(C)C(CC[C@]4(C)C3CC=C3C5CC(C)(C)CC[C@]5(C(=O)O)[C@H](O[C@@H]5O[C@H](CO)[C@@H](O)[C@H](O)[C@H]5O)C[C@]34C)C2(C)C)O[C@H](CO[C@@H]2OC[C@H](O)[C@H](O)[C@H]2O[C@@H]2OC[C@@H](O)[C@H](O)[C@H]2O)[C@@H](O)[C@@H]1O (some centres not stated) | -9.16% | inactive | – |
| CN1CCCC1Cc1c[nH]c2ccc(CCS(=O)(=O)c3ccccc3)cc12 (configuration not stated) | 24.3% | inactive | – |
| C=C[C@@]1(C)C=C2C(=O)C(O)=C3[C@](C)(C(=O)O)CC[C@@H]4C[C@]34[C@]2(O)C(=O)C1 | – | inactive | 6.59 µM (active) |
| CC1=CC(=O)CC(C)(C)C1CO[C@@H]1O[C@H](CO)[C@@H](O)[C@H](O)[C@H]1O (some centres not stated) | 6.25% | inactive | – |
| COc1c(C)c(C(=O)c2ccc(N)c(C(=O)O)c2)n2ccccc12 | 10% and 14.3% | inactive | – |
| CC1=CC(=O)CC(C)(C)C1/C=C/C(C)O[C@@H]1O[C@H](CO)[C@@H](O)[C@H](O)[C@H]1O[C@@H]1OC[C@](O)(CO)[C@H]1O (some centres not stated) | -2.68% | inactive | – |
| O=C(O[C@H]1[C@@H]2C[C@@H]3OC[C@](O)([C@@H]1Cl)[C@H]2C(O[C@@H]1O[C@H](CO)[C@@H](O)[C@H](O)[C@H]1O)O3)c1ccc(O)c(O)c1 (some centres not stated) | -22.1% | inactive | – |

| SMILES | activation [1] | Potency [2] | Potency [1] |
| --- | --- | --- | --- |
| CC(C)(O)/C=C/C1=CC(=O)[C@@](C)(O)C[C@H]1O | -8.4% | inactive | – |
| C=C1[C@H]2[C@H](O[C@@H]3O[C@H](COC(=O)/C=C/c4cc(OC)c(O)c(OC)c4)[C@@H](O)[C@H](O)[C@H]3O)OC=C(C(=O)O)[C@H]2C[C@@H]1O | -10.7% | inactive | – |
| COC(=O)C1=CO[C@@H](O[C@@H]2O[C@H](CO)[C@@H](O)[C@H](O)[C@H]2O)[C@@H]2C(CO)=CC[C@H]12 | 0% | inactive | – |
| COC(=O)C[C@H]1[C@]2(C)C3=C(C)[C@H](c4ccoc4)C[C@H]3O[C@@H]2[C@H](OC(C)=O)C2[C@](C)(C(=O)OC)C=CC(=O)[C@@]21C (some centres not stated) | 11.6% | inactive | – |
| Cc1cc(N(C)C)ccc1-c1nc2ccc(-c3nc4ccc(N5CCN(C)CC5)cc4[nH]3)cc2[nH]1 | – | inactive | 30.1 µM (active) |
| C=C1C(=O)OC[C@@H]1C/C=C(\C)CC1CC(C)C(=O)O1 (some centres not stated) | – | inactive | 23.9 µM (active) |
| COc1cc(N2CCOCC2)ccc1Nc1ncc(F)c(Nc2ccccc2NS(C)(=O)=O)n1 | – | inactive | 9.53 µM (active) |
| C[C@@H]1O[C@@H](O[C@H]2[C@@H]3C=CO[C@@H](O[C@@H]4O[C@H](CO)[C@@H](O)[C@H](O)[C@H]4O)[C@@H]3[C@@]3(CO)O[C@@H]23)[C@H](OC(=O)/C=C/c2ccc(O)c(O)c2)[C@H](O)[C@H]1O | -5.34% | inactive | – |
| C=C1CC[C@@H]2[C@](C)(CO)[C@H](O)CC[C@@]2(C)[C@@H]1/C=C/C1=CCOC1=O | -12.2% | inactive | – |
| N#Cc1cc(F)cc(-c2nc(-c3ccccn3)no2)c1 | -12.4% | inactive | – |
| OCCc1ccc(O[C@@H]2O[C@H](CO)[C@@H](O)[C@H](O)[C@H]2O)c(O)c1 | 8.93% | inactive | – |
| Cc1c(C)c(NCC(=O)N(C)C2CCN(Cc3ccc(C(N)=O)cc3)CC2)c(C)c(C)c1N | 1.43% | inactive | – |
| CC1(C)CC2C=C(C(=O)O)C3COC(=O)C(O)(CO)C23C1 (configuration not stated) | -13% | inactive | – |
| COc1cccc2cc3c(c(O[C@@H]4O[C@H](CO[C@@H]5O[C@H](CO)[C@@H](O)[C@H](O)[C@H]5O)[C@@H](O)[C@H](O)[C@H]4O)c12)C(C)OC3=O (some centres not stated) | 3.57% | inactive | – |
| CC1(C)C(O)CCC2(C)C1C(O)C=C1COC(=O)C12O (configuration not stated) | 3.82% | inactive | – |
| COc1ccc(-c2ccc3c(N4CCOCC4C)nc(N4CCOCC4C)nc3n2)cc1CO (configuration not stated) | 7.14% | inactive | – |
| CC1=CC(=O)CC(C)(C)C1(O)CCC(C)O (configuration not stated) | 0.893% | inactive | – |
| COc1cc(/C=C/C(=O)O[C@H]2[C@H](O)[C@@H](CO)O[C@@]2(CO)O[C@H]2O[C@H](CO)[C@@H](O)[C@H](O)[C@H]2O)cc(OC)c1O | -32.8% | inactive | – |
